HT1080-NT tox – kills 2HG-producing HT-1080-NT fibrosarcoma cells | hit rate 1.6% among 360,000 | AID 686970 | HT-1080-NT fibrosarcoma viability, CellTiter-Glo ATP luminescence, 48 h | Potency, µM (titrated, usually from 46.1 µM), inactives show at the highest dose activity, negative = less viability, most hits filed as cytotoxic;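 also: NT is the 2HG producing partner of a matched IDH1 knockdown line; potency is read from the fitted curve at half-maximal effect; 0% = DMSO-treated cells and -100% = media-only wells without cells; nearly all actives have a fitted effect of over 55% in size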
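Luminescent CellTiter-Glo readout after 48 hours of compound exposure at 37 degrees C defined viability of HT-1080-NT cells. Activity was normalized to DMSO wells and cell-free media wells; concentration-response curves were fitted and assigned curve classes.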
IL-1B inflam inh – inhibitors of inflammasome signaling (IL-1 beta secretion) | THP-1 LPS/ATP IL-1B secretion, AlphaLISA, 16 h; stronger effect = lower value | activity change, % at 57.5 µM | hit rate 4.7% among 360,000; in the data active = activity change below about -50%; inconclusive = mostly about -30% to -49%
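Secreted IL-1B measured by AlphaLISA bead assay after 16 h compound exposure of THP-1 cells; compounds (final up to 57.5 uM) added 1 h before LPS (250 ng/mL) and ATP (1.25 mM) stimulation; lower signal means less secretion.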
TDP1 cell noCPT – qHTS for Inhibitors of human tyrosyl-DNA phosphodiesterase 1 (TDP1): qHTS in cells in absence of CPT; DT40 Tdp1-/- hTDP1 cells, no CPT, ATP luminescence, 48 h; Potency, µM (top dose mostly 46.2 µM), for the others: top-dose activity change, negative = growth inhibition, usual class: inhibitors; hit rate 15% among 420,000; AID 686978, 2013; also: potency is read from the fitted curve at half-maximal effect; nearly all actives have a fitted effect of over 55% in size
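Growth of hTDP1-complemented DT40 Tdp1-knockout cells is measured by ATP luminescence after at least 48 hr compound exposure at 37 °C, with DMSO substituting for the 20 nM CPT used in the parallel screen.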
TDP1 cell CPT – growth inhibition of DT40 Tdp1-/-;hTDP1 cells with camptothecin (screen for TDP1 inhibitors). chicken DT40 Tdp1-/-;hTDP1 cells + 20 nM CPT, ATP luminescence, 48 h. Potency, µM (top dose mostly 46.2 µM), without a hit: at the highest dose activity change, negative = growth inhibition, actives largely listed as inhibitors. hit rate 12% among 420,000. AID 686979; also: potency is read from the fitted curve at half-maximal effect; nearly all actives have a fitted effect of over 55% in size
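Chicken DT40 Tdp1-/- cells stably complemented with human TDP1 were seeded at 400 cells/well in medium containing 20 nM camptothecin, exposed to pin-transferred compounds, and grown at 37 °C for at least 48 hr. Viability was read as ATP luminescence.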
HT1080 IDH1KD tx – HT-1080 IDH1 knockdown cell toxicity (counter line); HT-1080 IDH1 knockdown viability, ATP luminescence, 48 h; hit rate 2% among 360,000; Potency, µM (titrated, usually from 46.1 µM), inactives show at the top dose activity, negative = toxicity, hits mostly cytotoxic;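 also: potency is read from the fitted curve at half-maximal effect; 0% = DMSO wells and -100% = cell-free medium wells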
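CellTiter-Glo luminescence after 48 h compound exposure at 37 degrees C of IDH1-knockdown HT-1080 cells in 5% FBS RPMI. %Activity scaled between DMSO wells and cell-free media wells, with curves fitted and assigned curve classes.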
Active calls of the source: *; ? = inconclusive; nt = no result given; [ ] = dose if it differs, or a comment. The list is not random: actives were taken first. Their share in the collection is about 19%. Unless noted, calls follow the shape of the dose curve; as a rule, active = well fitted curve in the direction sought with a large enough effect; inconclusive = small, poorly fitted or top-dose-only effect, or another doubt; inactive = no such curve, though single readings can be large; an effect the other way counts as inactive or inconclusive. Unless noted, % is scaled to controls: 0 for no effect and ±100 for the full control effect.

SMILES	HT1080-NT tox	IL-1B inflam inh	TDP1 cell noCPT	TDP1 cell CPT	HT1080 IDH1KD tx
Cc1ccc(N/C=C(\C2OC(=O)c3ccccc32)[N+](=O)[O-])c(C)c1 (configuration not stated)	1%	-77*	-30%	1%	0%
Cc1cccc(C(=O)Nc2cccc3c2CCCC3)c1	0%	-5	9.2µM*	18µM*	-1%
CC(C)(C)[C@H](N)C(=O)N[C@H]1CCC2C3CC=C4C[C@@H](O)CC[C@]4(C)C3CC[C@@]21C (some centres not stated)	?	-102*	3.7µM*	4.6µM*	?
Cc1cc(C)nc(/N=C(\N)Nc2ccc(C)c([N+](=O)[O-])c2)n1	-4%	-112*	13µM*	10µM*	-13%
CC(=O)N1CCc2nc3sc(C(=O)c4ccc(F)cc4)c(N)c3c(C(F)(F)F)c2C1	nt	nt	21µM*	?	nt
COc1ccc(/C=C/C(=O)c2ccc(O)cc2O)cc1OC	nt	nt	15µM*	?	nt
O=C(NNc1c(Cl)cc(Cl)cc1Cl)c1cccc([N+](=O)[O-])c1	-4%	-27	?	?	5%
OCCN(Cc1ccccc1)Cc1ccc(F)c(F)c1	10%	-8	-22%	-4%	-7%
O=C(CC1CCCCC1)Nc1ccc(-c2ccc3nncn3n2)cc1	?	-12	18µM*	?	?
Cc1ccc(NC(=O)CCn2c(=O)c3cccn3c3ccccc32)cc1Cl	nt	nt	23µM*	18µM*	nt
S=C(Nc1ccccc1)Nc1nc2ccccc2n1CCOc1ccccc1	?	-106*	16µM*	18µM*	?
N#CC1C=Cc2c(ccc3ccccc23)N1C(=O)c1ccccc1 (configuration not stated)	1.8µM*	-66*	0.92µM*	0.58µM*	?
CC(C)(C)OC(=O)N(CCc1ccccc1)Cc1ccccc1OCc1ccc(NC(=O)C2CCCC2)cc1	-1%	-27	?	?	-3%
Cc1ccc(S(=O)(=O)NC(=O)c2cccn2C)cc1	19%	-4	-13%	-7%	2%
CC(C(=O)N1CCc2ccccc21)N1CCN(S(=O)(=O)c2ccc3c(c2)OCCCO3)CC1 (configuration not stated)	-3%	-29	?	?	-6%
COc1cc(C2C3=C(CCCC3=O)Nc3ccc4ncccc4c32)ccc1O (configuration not stated)	?	11	6.5µM*	6.5µM*	6.5µM*
Cc1nc2cncnc2n(C2CC2)c1=O	nt	nt	3%	0%	nt
CCOC(=O)c1cnc(-n2nc(C)cc2C)nc1NNc1nc(C)cc(C)n1	2%	14	-23%	-4%	0%
COc1ccc(CCNC(=O)c2ccc(Br)o2)cc1Br	9%	-12	?	23µM*	3%
CCc1cc(C(=O)Cc2nc3ccccc3[nH]2)c(O)cc1O	-28%	68	?	-22%	-17%
COc1ccc2c(c1)c1c(c(=O)n(-c3ccccc3C)c(=O)n1Cc1cccc(C(F)(F)F)c1)n2C	nt	nt	3.7µM*	3.7µM*	nt
COc1ccc(OC)c(-n2c(-c3ccccc3)n[nH]c2=S)c1	5%	3	-4%	9%	0%
COc1ccc(Cl)cc1NC(=O)Nc1ccc(C(=O)N2CCCC2)cc1	?	-64*	?	?	?
CN(CCOc1ccc(Cl)cc1)C(=O)c1cccc(S(=O)(=O)N2CCN(Cc3ccccc3)CC2)c1	?	?	21µM*	15µM*	?
COCC1CCCN(Cc2cn(-c3ccccc3F)nc2-c2cc(C)sc2C)C1 (configuration not stated)	9%	0	18µM*	16µM*	1%
SMILES	HT1080-NT tox	IL-1B inflam inh	TDP1 cell noCPT	TDP1 cell CPT	HT1080 IDH1KD tx
CCc1cnc2c(c1SCC(=O)Nc1ccc(C(=O)OC)cc1)c(=O)n(C)c(=O)n2C	nt	nt	-19%	1%	nt
CCOc1ccc(CCN2C(=S)N([C@@H](CC(C)C)CN3CCCC3CN3C(=S)NC[C@@H]3CC(C)C)C[C@@H]2CC(C)C)cc1 (some centres not stated)	8%	26	18µM*	?	9%
CC(C)CN1C(=O)c2ccc(NC(=O)Cc3ccccc3)cc2C1=O	8%	-16	-22%	-13%	0%
COC(=O)c1c(NC(=O)c2ccc([N+](=O)[O-])o2)sc2c1CCN(C(C)C)C2	21µM*	-97*	0.82µM*	0.58µM*	4.6µM*
CCOC(=O)[C@H]1[C@H]2COc3ccc(Cl)cc3[C@@H]2N2C(=O)CN(Cc3ccc(Cl)cc3)C(=O)[C@@]12C	1%	-18	16µM*	?	-21%
O=C(CSc1nc2c([nH]c3ccccc32)c(=O)n1-c1ccccc1F)Nc1ccccc1C(F)(F)F	nt	nt	21µM*	16µM*	nt
CCCC(C(=O)NC(C)(C)C)N(Cc1ccc(F)cc1)C(=O)c1snc(C(N)=O)c1N (configuration not stated)	-2%	9	?	-15%	-8%
CCn1c2ccccc2c2cc(NC(=O)c3ccc(C)c([N+](=O)[O-])c3)ccc21	5%	-26	3.3µM*	5.8µM*	15%
COc1ccccc1OCc1ccc(C(=O)Nc2ccncc2)o1	-9%	-19	21µM*	?	?
COC(=O)C1CCN(Cc2ccc3c(c2)CN(C(=O)c2ccc4nc(C)c(C)nc4c2)CCO3)CC1	nt	nt	-16%	2%[9.04 µM]	nt
Cc1c(C(=O)O)sc(S(=O)(=O)N2CCN(C(=O)CC(C)c3ccccc3)CC2)c1C(=O)O (configuration not stated)	8%	4	0%	?	5%
COc1ccc(S(=O)(=O)N2CCCC2)cc1C(C)C	-4%	18	?	-29%	-1%
COc1cc(/C=C/C(O)=C/C(=O)/C=C/c2ccc(O)cc2)ccc1O	?	-97*	?	18µM*	?
Nc1nccc(/C=C/c2c(F)cccc2Cl)n1	-3%	-85*	-5%	-3%	-11%
O=C(N/N=C/c1cc(Br)c(Br)o1)c1cccnc1	?	6	18µM*	16µM*	?
CC1(c2ccc(Cl)cc2)NC(=O)N(CC(=O)Nc2ccc(F)cc2)C1=O (configuration not stated)	-13%	-10	-25%	-22%	-22%
CCOC(=O)C(=O)N1c2ccccc2C(N(C(=O)C(=O)OCC)c2ccccc2)CC1C (configuration not stated)	28%	24	?	-6%	4%
CCCCC(NC(C)=O)c1nc2ccccc2[nH]1 (configuration not stated)	2%	16	-6%	1%	-7%
CCN(Cc1ccncc1)S(=O)(=O)c1ccc(C(C)=O)cc1	0%	0	12µM*	16µM*	-11%
COc1ccc(C(C#N)c2cnccn2)cc1OC (configuration not stated)	9%	18	10%	0%	4%
COc1ncnc2c1ncn2CCCN1CCN(c2ccccn2)CC1	1%	5	-28%	-14%	0%
CCCCN(C)C(=O)Cc1c(OC)ccc2cc(Br)ccc12	-7%	14	18µM*	23µM*	-2%
COc1ccc([C@H]2C[C@@H](O)[C@H](n3cc(C4CC4)nn3)CN2Cc2cccs2)cc1	-2%	-16	?	-8%	-14%

Screens (PubChem BioAssay)
